# PubChem BioAssay (NCATS)
# Results filed as inconclusive are left out. Entries that show only a call come without a potency. The source made the active and inactive calls. The call rests on the fitted dose curve; in most records, active means well fitted inhibition curve with a large enough effect; inconclusive means small, poorly fitted or top-dose-only effect; inactive means flat fitted curve, though single readings scatter.
# Biological target: Ubiquitin carboxyl-terminal hydrolase 1 (Homo sapiens) (UniProt O94782)
# Assay: Inhibitors of USP1/UAF1: Pilot qHTS (AID 504865);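 further: rhodamine fluorescence freed from ubiquitin-rhodamine substrate followed over time; top concentration of the series differs between compounds; nearly all actives have a fitted effect of over 35% in size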
# Conditions: purified USP1/UAF1, Ub-rhodamine cleavage fluorescence; series mostly up to 114 µM
# Procedure, shortened: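 USP1/UAF1 complex (1nM) preincubated with compound 15 min at room temperature, then Ub-Rho substrate (150nM final) added. Fluorescence read kinetically at 480/540 nm, 6 reads every 60 seconds. Buffer: 50mM HEPES pH 7.8, 0.5mM EDTA, 0.1 mg/ml BSA, 1mM TCEP, 0.01% Tween-20.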
# Chain of Ubiquitin carboxyl-terminal hydrolase 1 (Homo sapiens) (O94782 whole entry, looked up): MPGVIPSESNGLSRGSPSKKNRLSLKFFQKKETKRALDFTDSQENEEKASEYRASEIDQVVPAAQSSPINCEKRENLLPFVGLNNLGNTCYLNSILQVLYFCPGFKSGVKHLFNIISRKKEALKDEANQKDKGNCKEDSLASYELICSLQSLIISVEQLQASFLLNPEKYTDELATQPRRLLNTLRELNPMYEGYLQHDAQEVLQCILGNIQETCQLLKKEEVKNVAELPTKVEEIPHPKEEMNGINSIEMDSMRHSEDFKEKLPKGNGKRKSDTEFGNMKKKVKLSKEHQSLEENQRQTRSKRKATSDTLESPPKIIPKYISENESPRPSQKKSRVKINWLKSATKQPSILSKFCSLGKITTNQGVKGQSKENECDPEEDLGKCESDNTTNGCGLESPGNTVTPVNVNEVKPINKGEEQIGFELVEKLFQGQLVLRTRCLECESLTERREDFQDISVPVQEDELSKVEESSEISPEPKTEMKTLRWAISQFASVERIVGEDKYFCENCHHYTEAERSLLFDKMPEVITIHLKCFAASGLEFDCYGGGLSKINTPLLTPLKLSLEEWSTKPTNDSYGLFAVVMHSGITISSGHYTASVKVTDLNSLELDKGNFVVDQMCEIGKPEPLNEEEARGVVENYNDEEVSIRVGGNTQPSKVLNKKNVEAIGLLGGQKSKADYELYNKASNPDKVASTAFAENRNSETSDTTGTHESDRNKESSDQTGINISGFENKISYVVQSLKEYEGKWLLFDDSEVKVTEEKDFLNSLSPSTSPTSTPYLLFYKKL
row,Compound,Potency
1,NC(=O)n1c(O)c(C(=O)c2cccs2)c2cc(Cl)ccc21,inactive
2,O=C1C(CCS(=O)c2ccccc2)C(=O)N(c2ccccc2)N1c1ccccc1 (configuration not stated),inactive
3,O=C(O)CCNC(=O)c1ccccc1,inactive
4,COc1cc(C(=O)NCc2ccc(OCCN(C)C)cc2)cc(OC)c1OC,inactive
5,CCC(Cc1c(I)cc(I)c(N)c1I)C(=O)O (configuration not stated),inactive
6,O=C(O)P(=O)(O)O,inactive
7,CCOc1ccccc1OCCN[C@H](C)Cc1ccc(OC)c(S(N)(=O)=O)c1,inactive
8,O=[N+]([O-])c1cccc(S(=O)(=O)NCCNS(=O)(=O)c2cccc([N+](=O)[O-])c2)c1,inactive
9,CNCCc1ccccn1,inactive
10,O=C(NCCc1c[nH]c2ccccc12)c1cccnc1,inactive
11,COc1cc(N)c(Cl)cc1C(=O)NC1CCN(Cc2ccccc2)CC1,inactive
12,OC1C(O)C(O)C(O)C(O)C1O (configuration not stated),inactive
13,Cc1cccc(C)c1NC(=O)CN1CCCC1,inactive
14,CC(=O)Nc1ccc(S(=O)(=O)Nc2ccc([N+](=O)[O-])cc2)cc1,inactive
15,NCCNC(=O)c1ccc(Cl)cn1,inactive
16,CC(=O)NCCCCCC(=O)O,inactive
17,O=C(CCN1CCN2CCCC2C1)N1c2ccccc2Sc2ccc(Cl)cc21 (configuration not stated),inactive
18,CC(C)Cc1ccc(CC(=O)O)cc1,inactive
19,CCCCc1cc2ccccc2c(OCCN(C)C)n1,inactive
20,Cc1cc(C)cc(OCC2CNC(=O)O2)c1 (configuration not stated),inactive
21,CN1CCN(CCC(=O)N2c3ccccc3Sc3ccc(C(F)(F)F)cc32)CC1,inactive
22,COc1ccc2c(c1)c1c3n2CCN(C)C3=NCC1,inactive
